HP1b chromo inh = blocks HP1-beta chromodomain binding to methylated histone tails; AlphaScreen HP1-beta / biotin-H3K9me3 peptide binding; Potency, µM (titrated, usually from 114 µM), inactives show top-dose activity change, negative = inhibition, usual class: inhibitors; 390,000 compounds, 0.56% hits; also: potency is read from the fitted curve at half-maximal effect; nearly all actives have a fitted effect of over 70% in size
Target sequence (P83916 whole entry, looked up): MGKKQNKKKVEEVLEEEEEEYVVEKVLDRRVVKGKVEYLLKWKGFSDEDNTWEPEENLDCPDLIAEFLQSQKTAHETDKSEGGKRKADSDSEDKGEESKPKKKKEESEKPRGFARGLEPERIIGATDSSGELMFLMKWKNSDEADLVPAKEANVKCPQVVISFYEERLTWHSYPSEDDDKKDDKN
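AlphaScreen: HP1-beta (50 nM) preformed 30 min with biotin-H3(1-18)K9me3 peptide (50 nM) in PBS pH 7.4, 0.01% Tween-20. Compound added for 30 min at RT, then streptavidin donor/nickel chelate acceptor beads (10 ug/mL) for 30 min.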
PLK1 PBD block = blocks phosphopeptide binding to human PLK1 polo-box domain. P53350. 360,000 compounds, 2.8% hits. Potency, µM, for inactives: max response, negative = inhibition, usual class: inhibitors. Plk1 PBD binding of FITC phosphopeptide, fluorescence polarization; also: potency is read from the fitted curve at half-maximal effect; series mostly up to about 57 µM; % is scaled to controls: 0 for no effect and ±100 for the full control effect; nearly all actives have a fitted effect of over 65% in size
PI5P4Ka inh = blocks human PI5P4K alpha kinase activity | 330,000 compounds, 1.2% hits | PI5P4Kalpha enzyme, ADP-Glo luminescence, 60 min; active compounds read low | P48426 | max response, %; active = max response of -50% or lower; inconclusive = between -30% and -50%; inactive = -30% or higher; also: value at the top dose of about 77 µM; % is scaled to controls: 0 for no effect and ±100 for the full control effect
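Compounds were pin-transferred onto PI5P4Kalpha and substrate in HEPES pH 7.4 buffer with EGTA, CHAPS and 5% DMSO. ATP (5 microM final) started the reaction, which ran 60 minutes at room temperature before ADP-Glo detection.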
G9a block = G9a (human) methyltransferase inhibition; Potency, µM (highest dose often 102 µM), for inactives: at the top dose activity, negative = inhibition, actives largely listed as inhibitors; AID 504332; G9a H3K9 monomethylation, AlphaScreen, 2 h; 350,000 compounds, 8.8% hits; also: potency is read from the fitted curve at half-maximal effect; % is scaled to controls: 0 for no effect and ±100 for the full control effect; nearly all actives have a fitted effect of over 75% in size
Target sequence (Q96KQ7 913-1193 limits assumed): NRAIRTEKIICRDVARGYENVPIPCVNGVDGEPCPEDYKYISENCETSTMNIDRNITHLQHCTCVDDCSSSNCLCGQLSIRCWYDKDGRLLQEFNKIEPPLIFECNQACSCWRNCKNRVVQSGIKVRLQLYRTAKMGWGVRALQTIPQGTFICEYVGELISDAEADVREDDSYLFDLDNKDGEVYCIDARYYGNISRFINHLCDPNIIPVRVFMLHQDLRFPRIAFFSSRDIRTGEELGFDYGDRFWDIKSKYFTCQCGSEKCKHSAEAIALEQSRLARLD
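Compounds were preincubated with 20 nM G9a for 15 min, after which biotinylated H3K9 peptide (500 nM) and SAM (20 uM) started a 2 h room-temperature reaction. Monomethylated product was quantified by antibody-based AlphaScreen chemiluminescence.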
BAZ2B block = blocks human BAZ2B | 360,000 compounds, 4.4% hits | Q9UIF8 | AlphaScreen BAZ2B-H3K14Ac peptide displacement | Potency, µM (top dose mostly 114 µM), for inactives: top-dose activity change, negative = inhibition, hits mostly inhibitors | AID 504333; also: potency is read from the fitted curve at half-maximal effect; % is scaled to controls: 0 for no effect and ±100 for the full control effect; nearly all actives have a fitted effect of over 60% in size
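BAZ2B 50 nM plus b-H3(5-23)K14Ac 50 nM, PBS pH 7.4/0.01% Tween-20, 30 min RT; compound added (max 110 uM), 30 min RT; streptavidin donor/Ni-chelate acceptor beads 10 ug/mL final, 20 min dark; AlphaScreen read.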
JMJD2A Tudor inh = JMJD2A Tudor domain (human) inhibition. AID 504339. 390,000 compounds, 4.4% hits. Potency, µM (highest dose often 114 µM), for inactives: at the top dose activity change, negative = inhibition, usual class: inhibitors. AlphaScreen JMJD2A-Tudor / H3K4me3 peptide binding; also: potency is read from the fitted curve at half-maximal effect; % is scaled to controls: 0 for no effect and ±100 for the full control effect; nearly all actives have a fitted effect of over 50% in size
* hit, by the source's call; ? = inconclusive; . = no result shown; ! = not confirmed by another sample; [ ] = remark or other dose. The list is not random: actives were taken first. Their share in the collection is about 12%. Unless noted, calls follow the shape of the dose curve; as a rule, active = well fitted curve in the direction sought with a large enough effect; inconclusive = small, poorly fitted or top-dose-only effect, or another doubt; inactive = no such curve, though single readings can be large; an effect the other way counts as inactive or inconclusive.

SMILES	HP1b chromo inh	PLK1 PBD block	PI5P4Ka inh	G9a block	BAZ2B block	JMJD2A Tudor inh
O=C(O)Cn1cc(/C=C2\SC(=O)N(c3ccccc3)C2=O)c2ccccc21	32%	-1%	14	?	-17%	-19%
CC(C)Cc1cc(C(=O)N(C)C2CCCN(Cc3ccccc3F)C2)n(C)n1 (stereo not drawn)	54%	-20%	2	89µM*	-9%[57.1 µM]	-18%
Cc1ccc(NC(=O)CN(C)C(=O)c2ccccc2Sc2ccccc2C#N)cc1	13%	-5%	-3	-38%	2%	-8%
Cn1c(SCC(=O)N2c3ccccc3Sc3ccccc32)nc2ccccc21	5%	-8%	-4	-19%[59 µM]	-1%	?
CCOc1cccc(C2/C(=C(/O)c3ccc4c(c3)CC(C)O4)C(=O)C(=O)N2Cc2ccncc2)c1 (stereo not drawn)	-19%	-11%	2	.	-32%	22µM*
COC(=O)c1ccc(C(=O)OC)c(-n2c(=O)c3ccccc3c3ccccc3c2=O)c1	39%	?	2	28µM*	?	-26%
CC(C)CNC(=O)C1(C)CCCN1Cc1ccc(S(C)(=O)=O)cc1 (stereo not drawn)	.	-14%	-8	.	.	.
CC1CC(C)(C)NC(=S)S1 (stereo not drawn)	7%	24µM*	0	8.9µM*	7%	-13%
COc1ccc(C(CNC(=O)C(CCSC)NC(=O)c2ccccc2Cl)N2CCCCC2)cc1 (stereo not drawn)	14%	0%	-2	-49%[59 µM]	-17%	-19%
Oc1ccc(N=Nc2ccc(Br)cc2)c(O)c1	-9%	-4%	3	?	25µM*	-34%
COc1ccc(Nc2ccc(S(=O)(=O)N3CCCCC3)cc2[N+](=O)[O-])cc1OC	?	-4%	-1	7.1µM*	10µM*	?
CCOC(=O)C1=C(C)N(C)C(=O)NC1c1cccc2ccccc12 (stereo not drawn)	8%	11µM*	-18	.	1%	?
Cc1cc(C)c(NC(=O)CN2C(=O)c3cccnc3Oc3ccc(C)cc32)c(C)c1	33%	.	.	6%[59 µM]	-1%	-3%
COc1ccc(-c2[nH]ncc2CN2CCCCCCC2)c(OC)c1	-10%	-4%	-11	.	?	?
CCCCN(C(=O)CSc1nnc(-c2ccc(OC)cc2)n1C(C)C)c1c(N)n(Cc2ccccc2)c(=O)[nH]c1=O	32%	2%	-2	10µM*	-28%	-14%
Cn1c(N)c(C(=O)CSc2ccc3c(c2)OCCO3)c(=O)n(C)c1=O	31%	-8%	-4	-9%[12.7 µM]	-1%	0%
CC(C)(C)S(=O)(=O)/C(C#N)=N/Nc1ccc(S(N)(=O)=O)cc1	27%	0%	-1	-24%	-23%	89µM*
CSc1ccc(C(c2c(C(=O)O)[nH]c3ccccc23)c2c(C(=O)O)[nH]c3ccccc23)cc1	15%	11µM*	-10	21%[0.501 µM]	50µM*	-19%
COc1ccc(Cn2c(CNS(=O)(=O)c3ccc4c(c3)CCCC4)nc3cccnc32)cc1	27%[57 µM]	.	.	5%[59 µM]	-12%	-20%
Nc1cccc(-c2c[nH]c3ncc(-c4cccnc4)cc23)c1	3%	-11%	?	.	.	18µM*
COc1ccc(NC(=O)COC(=O)c2ccc3ccccc3n2)cc1OC	21%	7%	3	.	.	-18%
CCN(CCCNC(=O)CCn1c(=O)[nH]c2ccccc2c1=O)c1cccc(C)c1	29%	-24%	-1	10µM*	-23%	-11%[57.1 µM]
O=C(Nc1ccc(Cl)cc1)c1cccc(N2C(=O)C3C4CCC(C4)C3C2=O)c1 (stereo not drawn)	4%	-10%	5	-6%[59 µM]	-38%	-21%
Cc1cccc(-n2c(C)c(-c3ccccc3)[nH]c2=S)c1	?	-26%	-10	.	?	35µM*
CC(Sc1nnc(N)s1)C(=O)Nc1ccc2c(c1)OCO2 (stereo not drawn)	34%	-18%	?	45µM*	12%	-27%
SMILES	HP1b chromo inh	PLK1 PBD block	PI5P4Ka inh	G9a block	BAZ2B block	JMJD2A Tudor inh
CCCCn1c(SCC(=O)c2ccc(OC)cc2OC)nc2cc(S(N)(=O)=O)ccc21	29%	-12%	-54*	-2%[59 µM]	-34%	-18%
Clc1ccc(Nc2nc(-c3cccnc3)cs2)cc1	26%	-5%	-2	?	-31%	-13%
CCn1c(C(=O)Nc2c(C)cccc2C)cc2sc(Cl)cc21	5%	.	.	12%[59 µM]	3%	-23%
O=C(N/N=C/c1cc([N+](=O)[O-])ccc1O)c1cccc(N2CCCC2=O)c1	48%	-6%	-3	23%	20µM*	32µM*
CCN(CC(=O)N1CCC(C(N)=O)CC1)S(=O)(=O)c1ccc(Cl)cc1	20%	-2%	6	20%	?	-10%
C#CCOCCOCCOCCNc1nc(N2CCN(C(=O)[C@H]([C@@H](C)CC)n3cc(CCC(=O)O)nn3)CC2)nc(N2CCN(C(=O)[C@H](Cc3ccc(O)cc3)n3cc(CCO)nn3)CC2)n1	33%	-3%	-2	.	.	?
O=C(CC(=O)Nc1ccc(Cl)cc1Cl)Nc1ccc(Cl)cc1Cl	10%	30µM*	-5	12%	3%	-18%
COC(=O)C1=C(C(=O)OC)[C@]2([C@H]3CCCCN[C@@H](Cc4ccccc4)C(=O)N3Cc3ccccc3)C=C[C@H]1O2	1%	-5%	39	.	.	-31%
CCNC(=O)C1(C)CCN(C(=O)c2ccccc2OC)C1 (stereo not drawn)	.	-11%	0	.	.	.
CCOc1ccc(NC(=O)CN(C)C(=O)c2csc3c2CCCC3)cc1OCC	1%	-6%	4	0%[12.7 µM]	-2%	-28%
Cc1ccc(C(=O)OCC(=O)NC(=O)c2cccn2C)cc1[N+](=O)[O-]	1%	27µM*	?	2%	3%	-3%[11.4 µM]
CCc1ccccc1NC(=O)CSc1ncc(S(=O)(=O)c2ccccc2)c(=O)[nH]1	26%	.	.	-1%[59 µM]	0%	-4%
CC(=O)c1ccc(NC(=O)CC(NCCC2=CCCCC2)C(=O)O)cc1 (stereo not drawn)	-15%	-4%	0	?	-6%	13µM*
Cn1c(CCNC(=O)c2ccco2)nc2cc(NC(=O)COc3ccc(Cl)cc3)ccc21	39%	.	.	?	-1%	-14%
Nc1ccc2nc(-c3ccccn3)[nH]c2c1	25%	-1%	-7	?	45µM*	?
Cc1ccc(C2CC(=O)Nc3c2c(C)nn3-c2nc(C)cc(C)n2)c(C)c1 (stereo not drawn)	67%	.	.	3%[59 µM]	-23%	-8%
CCn1c(C(C)NC(=O)c2cccc(C)c2)n[nH]c1=S (stereo not drawn)	59%	-6%	2	45µM*	-33%	-23%
Cc1cc(C)n(/N=C/c2ccccc2O)c(=O)c1	7%	0%	-2	16µM*	50µM*	?
CC(C)CNc1nc(N)c([N+](=O)[O-])c(N2CCCCCC2)n1	-8%	-2%	2	?	-39%	?
CSc1nc(N2CCN(c3ccccc3)CC2)cc(N2CCN(c3ccccc3)CC2)n1	17%	?	2	-28%	?	-26%
Cc1cc(C)c(S(=O)(=O)c2ccccc2)c(OC(=O)c2ccc(Cl)cc2Cl)n1	103%	-20%	-27	19%	56µM*	-22%

Assay outcomes (PubChem)
